Results on 43 compounds are retold here after PubChem BioAssay AID624173 (National Center for Advancing Translational Sciences (NCATS), 2012).

Hit rate of the full screen: of about 410,000 compounds, about 490 (0.12%) were called active. Roughly 1% stayed inconclusive and do not appear here. The list comes from a sample in which actives are over-represented; it also holds similar structures and randomly drawn compounds. A call without a number means that no potency is given here. A number with no mark means an inactive call. Calls follow the shape of the dose curve; as a rule, active = well fitted inhibition curve with a large enough effect; inconclusive = small, poorly fitted or top-dose-only effect; inactive = flat fitted curve, though single readings scatter.
Potency is read from the fitted curve at half-maximal effect.

For this experiment, the target named is pyruvate kinase (Trypanosoma brucei) (UniProt Q57TT1). Kind of experiment: qHTS of Trypanosoma Brucei Inhibitors. Also: nearly all actives have a fitted effect of over 50% in size. Particulars: TbPYK enzyme, Kinase-Glo Plus ATP luminescence, 45 min; series mostly up to 76.8 µM. The source says: Members of the Trypanosomatidae family of parasitic protozoans cause a spectrum of diseases throughout the tropical and subtropical world. Sleeping sickness, caused by two subspecies of Trypanosoma brucei, is endemic to areas of sub-Saharan Africa, while Chagas' disease, a manifestation of Trypanosoma cruzi infection, is prevalent throughout Central and South America. In addition, many species of Leishmania are responsible for a range of cutaneous and visceral diseases, causing ulcers, destructive lesions and kalaazar, a lethal infection of the viscera. These diseases cause severe public health and economic burdens on populations that are often already caught in a tragic cycle of poverty, poor nutrition and disease. Collectively, parasites of the trypanosomatid family infect 30 million people worldwide (~500 million live in endemic areas), and account for ~130K deaths annually. Existing treatments have developed little in the past 50 years, and suffer from toxicity, poor efficacy and resistance; the goal of this project is to develop lead drugs that will be suitable for entry into pre-clinical trials.
Glycolysis in axenically cultured T. cruzi, representing the intracellular pathogenic stage, is also essential for these parasites. {Engel, 1987} This project aims to discover and optimize selective inhibitors of the glycolytic enzyme pyruvate kinase (PYK) from Trypanosoma brucei, the parasite that causes sleeping sickness. […] Trypanosomatid PYKs show significant differences from their human counterparts including only 47-50% sequence identity and different allosteric and activation properties.{Callens, 1992} To this end, a qHTS was done against the MLSMR to discover inhibitors.
NIH Molecular Libraries Probe Production Network [MLPCN]
NIH Chemical Genomics Center [NCGC]
PI Name: Malcolm Walkinshaw, University of Edinburgh
2 uL of TbPYK/substrate buffer (columns 1-3, 5-48) are dispensed into Greiner white solid bottom 1536-well assay plates; column 4 receives only TEA buffer as 0x TbPYK controls. Compounds are then transferred via Kalypsys pin tool equipped with 1536-pin array (10 nL slotted pins, V&P Scientific, San Diego, CA). Following addition of compound, 2 uL of ADP (130 uM final concentration, all columns) is added to initiate the reaction. The plates are then incubated at room temperature for 45 minutes. Kinase-Glo Plus reagent is added (3 uL) and plates incubated for 10 minutes, before being transferred to a ViewLux high-throughput CCD imager (PerkinElmer) wherein single end-point measurements of luminescence are acquired using a clear filter. All reagents are diluted in an assay buffer consisting of 50 mM TEA (pH 7.2), 100 mM KCl, 10 mM MgCl2, 0.05% BSA and 0.01% Tween-20.
All screening operations will be performed on a fully integrated robotic system (Kalypsys, San Diego, CA) containing one RX-130 and two RX-90 anthropomorphic robotic arms (Staeubli, Duncan, SC). Library plates will be screened starting from the lowest and proceeding to the highest concentration. Vehicle-only plates, with DMSO being pin-transferred to columns 5-48, will be inserted uniformly at the beginning and the end of each library in order to monitor and record any shifts in the background, which can be affected by reagent dispensers or loss in enzyme activity over time. Screening data will be corrected, normalized, and concentration-effect relationships will be derived by using publicly-available curve fitting algorithms developed in-house (http://ncgc.nih.gov/pub/openhts).
Take `COCC(=O)N1CCC2(CCCN(c3ccccc3)C2)CC1`: the Potency result is “inactive”.

With `O=c1c2ccccc2nc(-c2ccccc2)n1-c1ccccn1`, the Potency result was “inactive”.

As to `CCOc1ccc(N2C(=O)Nc3ccccc3C2(O)C(=O)NCc2ccco2)cc1` (stereo not drawn), the Potency result is “inactive”.

For `C[C@@H]1C[C@H]2[C@@H]3C[C@H](F)C4=CC(=O)C=C[C@@]4(C)[C@]3(F)[C@H](O)C[C@]2(C)[C@@]1(O)C(=O)CO`, the Potency entry is “inactive”.

Regarding `COc1ncc2nc(-c3ccc(Cl)cc3)c(=O)n(-c3ccccc3)c2n1`, the Potency entry was “inactive”.

Regarding `O=C(c1csnn1)N1CCC2(CC1)CN(c1ncccn1)C2`, the Potency result was “inactive”.

Regarding `CN1CCC2(CC1)CCN(S(=O)(=O)c1ccccc1)CC2`, the Potency result is “inactive”.

As for `CCCC[C@H]1C(=O)N(c2ccccc2)N(c2ccc(O)cc2)C1=O`, the Potency entry is “inactive”.

For the compound `CCOc1ccc(NS(=O)(=O)c2ccc(N)cc2)nn1`, the Potency entry was “inactive”.

For the compound `COc1ccc(C(=O)N2CCC[C@@]3(CCN(C(=O)NC(C)C)C3)C2)cc1`, the Potency entry is “inactive”.

Consider `Cc1c(Cl)cccc1NC(=O)N1CCN(C(=O)c2nsc3ccccc23)CC1`, for which the activity, negative = inhibition was 10.2% [at 15.4 µM].

As to `O=c1c(-c2ccc(F)cc2)nc2cnc(N3CCOCC3)nc2n1-c1ccccc1`, the Potency entry is “inactive”.

`CN1C(=O)C[C@H](c2ccccc2)C1=O`: the Potency result is “inactive”.

On to `COc1ccccc1OCCCn1c(-c2ccc(Cl)cc2)nc2ccccc2c1=O`, for which the Potency result was “inactive”.

As to `CCn1c(C(C)C)n[nH]c1=S`, the Potency entry is “inactive”.

Regarding `CC[N+]1(CCOC(=O)C(O)(c2ccccc2)c2ccccc2)CCCCC1`, the Potency entry was “inactive”.

`CC(O)COc1ccccc1` (stereo not drawn): the Potency result is “inactive”.

Turning to `O=C1C(c2[nH]c3ccccc3c2O)=Nc2ccccc21`, the Potency entry was “inactive”.

Take `COc1ccc(OC)c([C@H](O)CNC(=O)CN)c1`: the Potency result was “inactive”.

`CS(=O)(=O)N1CCC2(CC1)CN(Cc1cc(C(F)(F)F)cc(C(F)(F)F)c1)C2`: the Potency entry was “inactive”.

Consider `O=c1[nH]c2ccccc2n2c(-c3ccccc3)nnc12`, for which the Potency is 2.82 µM (active).

As for `CCc1cc(-c2nnc(SCC(=O)NC3CC3)n2C)cs1`, the Potency result was “inactive”.

In the case of `O=c1c(-c2cccs2)nc2cnc(Oc3ccccc3)nc2n1-c1ccccc1`, the Potency entry is “inactive”.

In the case of `CC(=O)OC[C@H]1O[C@@H](O[C@H]2[C@H](O)[C@@H](OC(=O)c3ccccc3C(=O)O)[C@H](O)O[C@@H]2COC(C)=O)[C@H](O)[C@@H](OC(=O)c2ccccc2C(=O)O)[C@@H]1O`, the Potency result was “inactive”.

Turning to `CC[C@]1(C)CC(=O)NC1=O`, the Potency result is “inactive”.

Consider `O=C(N/N=C/c1ccc([N+](=O)[O-])o1)c1cc([N+](=O)[O-])cc([N+](=O)[O-])c1O`, for which the Potency entry was “inactive”.

`C[N+](C)(CCOc1ccccc1)Cc1cccs1` (tested in a mixture with another compound): the Potency result was “inactive”.

In the case of `CCCN(CC)[C@@H](CC)C(=O)Nc1c(C)cccc1C`, the Potency result was “inactive”.

On to `CC1(C)[C@H](O[C@H]2O[C@H](C(=O)O)[C@@H](O)[C@H](O)[C@H]2O[C@@H]2O[C@H](C(=O)O)[C@@H](O)[C@H](O)[C@H]2O)CC[C@@]2(C)[C@H]1CC[C@]1(C)[C@H]2C(=O)C=C2[C@H]3C[C@@](C)(C(=O)O)CC[C@]3(C)CC[C@]21C`, for which the Potency result was “inactive”.

As to `COC(=O)N1CCC[C@@]2(CCN(C(=O)NC(C)C)C2)C1`, the Potency entry is “inactive”.

Turning to `Cn1cccc1C(=O)N1CCC[C@@]2(CCN(Cc3nccs3)C2)C1`, the Potency result was “inactive”.

With `O=C1NC(=O)N(c2ccccc2)C(=O)/C1=C/c1ccc([N+](=O)[O-])s1`, the Potency was 17.8 µM (active).

As for `Cc1ccc(S(=O)(=O)NC(=O)NN2C[C@H]3CCC[C@@H]3C2)cc1`, the Potency result is “inactive”.

Regarding `OCC(CO)NC1C[C@](O)(CO)[C@@H](O)[C@H](O)[C@H]1O` (stereo partly drawn), the Potency result was “inactive”.

For `O=C(c1ccco1)N1CCC[C@@]2(CCN(c3ccccc3)C2)C1`, the Potency result was “inactive”.

Turning to `Cc1ccnc(SC2CC(=O)N(c3ccccc3)C2=O)n1` (stereo not drawn), the Potency result is “inactive”.

In the case of `NCCCCC(N)C(=O)O` (stereo not drawn), the Potency entry was “inactive”.

In the case of `CCCCCCCCCCCCCCCCO`, the Potency entry was “inactive”.

For the compound `CCC(C)C1OC2(C=CC1C)CC1CC(C/C=C(/C)C(OC3CC(OC)C(OC4CC(OC)C(NC(C)=O)C(C)O4)C(C)O3)C(C)/C=C\C=C3\COC4C(O)C(C)=CC(C(=O)O1)C34O)O2` (stereo not drawn), the Potency result is “inactive”.

Consider `CC(=O)N1CCC2(CCCN(Cc3ccc(C#N)cc3)C2)CC1`, for which the Potency entry is “inactive”.

As to `CC(C)NC(=O)N1CC[C@@]2(CCCN(C(=O)c3ccco3)C2)C1`, the Potency result was “inactive”.

Regarding `COc1ccc(Cl)cc1NC(=O)CCn1c(=O)c2cccn2c2ccccc21`, the Potency result is “inactive”.

With `S=c1[nH]nc(-c2cc(-c3ccsc3)n[nH]2)n1-c1ccccc1`, the Potency was 2.82 µM (active).
